# In the library only some 2% were active in any assay of this set; here they are far more common.
# CHT PAM: allosterically activates the human high affinity choline transporter; hit rate 0.49% among 310,000; AID 488977; Q9GZV3; B-score at 10 µM; CHT-expressing cells, membrane potential dye, choline EC20; hits give high values; LV-AA mutant CHT in HEK293 cells;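 active = initial fluorescence not abnormally high and integrated response B-score, plate-corrected, over 3 SD above library mean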
# Target sequence (Q9GZV3 whole entry, looked up): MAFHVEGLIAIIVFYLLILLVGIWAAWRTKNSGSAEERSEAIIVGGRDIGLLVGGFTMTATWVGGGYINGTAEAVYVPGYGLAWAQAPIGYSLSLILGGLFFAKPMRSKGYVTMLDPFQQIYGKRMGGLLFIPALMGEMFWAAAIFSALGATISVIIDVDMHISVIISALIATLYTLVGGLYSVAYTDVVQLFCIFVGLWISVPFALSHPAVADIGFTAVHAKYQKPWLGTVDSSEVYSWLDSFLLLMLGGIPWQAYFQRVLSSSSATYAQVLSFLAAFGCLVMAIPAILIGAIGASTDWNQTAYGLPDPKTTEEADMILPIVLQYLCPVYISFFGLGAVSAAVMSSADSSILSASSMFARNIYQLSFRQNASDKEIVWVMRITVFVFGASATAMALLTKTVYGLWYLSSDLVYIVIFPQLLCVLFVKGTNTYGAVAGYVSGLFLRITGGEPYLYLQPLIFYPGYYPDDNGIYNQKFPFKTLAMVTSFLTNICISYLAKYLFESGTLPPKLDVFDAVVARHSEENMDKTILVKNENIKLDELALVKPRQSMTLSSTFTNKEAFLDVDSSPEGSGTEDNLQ
# Kir21 inh: inhibitors of mouse Kir2.1 inward-rectifier potassium channel; B-score at 10 µM; HEK293-Kir2.1, FluxOR thallium flux fluorescence; hits give low values; P35561; hit rate 0.85% among 310,000;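 active = fluorescence ratio B-score at or below minus 3 SD of library scores, with starting-brightness B-score within 2 SD, cut at about -4.2 in these data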;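 also: channel flux triggered by added potassium and thallium sulfate stimulus; B-score of peak minus minimum fluorescence over baseline after thallium stimulus; more negative B-score means stronger Kir2.1 block with less thallium influx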
# H9c2 TAG inh: triacylglycerol accumulation inhibition. H9c2 cells, Nile Red lipid (TAG) fluorescence; cells loaded with 200 µM oleic acid. inhibition, % at 12.5 µM. hit rate 0.66% among 230,000. AID 651582;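 active = pattern-corrected inhibition of lipid staining of at least 50% with the nuclear-stain viability signal not falling by more than 50%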;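 also: 0% = DMSO wells and 100% = triacsin C control wells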
# CHT block: human CHT choline transport inhibition. CHT-expressing cells, membrane potential dye, choline response; hits give low values. B-score at 10 µM. hit rate 0.86% among 310,000. AID 488975;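 active = B-score over 3 SD under the library average, and starting fluorescence ratio not unusually high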;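 also: choline stimulus applied at its EC90 after an EC20 pre-addition; B-score computed on integrated fluorescence ratio after choline addition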
# The depositor's hits bear a star; i = inactive; / = not tested or not shown; ! = not active in a repeat.
SMILES,CHT PAM,Kir21 inh,H9c2 TAG inh,CHT block
COc1ccc(C(=O)NNC(=S)NC(=O)c2ccco2)cc1,i,0.38,3.3,i
O=C(CSc1ccccc1Cl)N1CCOCC1,i,-0.08,/,i
COC(=O)CSc1nc2sc3c(c2c(=O)n1C1CCCCC1)CCN(C)C3,8.85*,1.14,/,i
C=CCn1c(=N)c(S(=O)(=O)c2ccc(C)c(C)c2)cc2c(=O)n3ccccc3nc21,i,1.16,/,i
CCN(CC)CCCNc1nc(SC)nc2sc3c(c12)CCN(C)C3,7.1*,2.02,/,i
CCCCCCCCCCn1c2c(c(=N)c3c1CCC3)CCC2,16.5*,-8.56*,-19.9,i
COC(=O)c1c(C)oc(C)c1S(=O)(=O)NCc1ccc(Cl)cc1Cl,i,-5.13*,-24.8,i
C=CCC[C@H](Cc1ccc(F)cc1)C(=O)OC[C@@H](Cc1c[nH]c2ccccc12)NC(=O)[C@H](CC=C)CC(=O)N(CCO)Cc1ccccc1,/,/,56.5*,/
CSc1cccc(CN2CCC(Oc3cccc(C(=O)N4CCCC4)c3)CC2)c1,i,-4.76*,-4.7,i
COC(=O)C1=CN(Cc2ccccc2)C=C(C(=O)OC)C1c1ccc(O)c(OC)c1,i,-1.97,-9.8,i
COC(=O)c1c(NC(=O)COC(=O)c2ccc(NC(=O)CC#N)cc2)sc2c1CCCCC2,i,0.12,4.4,i
CCNc1cc2c(cc1O)CCC1C2CCC2(C)C(O)CCC12 (stereo unspecified),/,/,4.3,/
CC1CCN(CCc2nc3cc(NC(=O)C(C)C)ccc3n2C)CC1,i,1.59,/,i
Cc1ccc(Sc2ccc(NC(=O)CCl)cc2)cc1C,i,-0.66,63.0*,i
Cc1ccc(-c2csc(N=C(N)N)n2)c(C)c1,i,-8.34*,-0.1,i
CCOC(=O)c1c(C)n(C)c2ccc(O)c(CN3CCCCC3)c12,i,-3.98,2.5,-13.3*
COc1ccc(S(=O)(=O)NN(C)c2ncc(C(F)(F)F)cc2Cl)cc1,i,-7.98*,-4.2,i
C=CCn1c(SCC(N)=O)nnc1-c1ccccc1O,i,0.12,3.7,i
CCN(C(=O)CSc1nnc(C)c(=O)[nH]1)c1cccc2ccccc12,/,/,-3.5,/
O=C1NCCn2ccc(=O)cc21,i,-1.64,-6.2,i
COc1cc(CNCCO)cc(Cl)c1OCc1ccc(Cl)cc1Cl,i,-11.3*,27.0,i
O=C(/C(=C/c1ccc(Cl)cc1)c1nc2ccccc2[nH]1)c1cccs1,i,-1.21,/,i
Cc1ccc(/C=N/NC(=O)CNC(=O)c2cccs2)o1,i,-5.46*,-2.4,i
OCC1(CCOc2ccccc2)CCN(Cc2cc(Cl)ccc2O)CC1,i,-4.63*,/,i
S=C(Nc1ccc(Cl)cc1)NC1CC2CCC(C1)N2Cc1ccccc1 (stereo unspecified),i,-4.65*,/,i
SMILES,CHT PAM,Kir21 inh,H9c2 TAG inh,CHT block
O=C(Nc1ccc(Cl)cc1)N1CCCN(Cc2ccc(F)cc2)C1,i,-4.51*,/,i
Cc1ccc(CN2CCCC(CO)(Cc3ccccc3C)C2)s1 (stereo unspecified),i,-4.41*,-20.3,i
CCN(CC(=O)NCc1cccs1)S(=O)(=O)c1ccccc1Cl,i,-1.61,-10.6,i
CCCN(CC(=O)Nc1ccccc1C)C(=O)c1ccc(=O)n(Cc2ccccc2)n1,i,0.64,6.7,i
CCOC(=O)c1cc(-c2csc(N/N=C/c3ccccc3Cl)n2)on1,i,1.59,9.5,i
O=C(c1ccccc1)c1cccn1CC(=O)N1CCc2ccccc2C1,i,1.93,-5.8,i
CC1CN(S(=O)(=O)c2cc(C(=O)N3CCCCC3C)ccc2Cl)CC(C)O1 (stereo unspecified),/,/,-23.9,/
COc1ccc(NC(=O)C2(C)Cc3c(-c4ccc(NC(C)=O)cc4)ccnc3O2)cn1 (stereo unspecified),/,/,11.0,/
CCCCCCCCCCCCCCCC[n+]1cccc(C(=O)N(CC)CC)c1,i,-10.2,58.6*!,i
CC(C)(CSc1ccccn1)NS(=O)(=O)c1ccc(Cl)cc1,i,-5.09*,/,i
Cc1ccc(CN2CCC(c3nc4ccc(Cl)cc4[nH]3)CC2)cc1,i,-9.98*,/,i
CN(C)CCCNc1cc(C(C)(C)C)nc2c(-c3ccccc3)cnn12,i,-4.85*,38.5,i
COc1ccc(CN(C(=O)c2oc3ccccc3c2C)C2CCS(=O)(=O)C2)cc1OC (stereo unspecified),i,/,6.5,i
COC(=O)CCS(=O)(=O)c1nc(-c2ccccc2)cc(C(F)(F)F)n1,i,-4.6*,/,i
O=C(Nc1nnc([C@@H]2C[C@H](O)[C@@H](CO)O2)s1)NC1CCCCC1,/,/,-0.8,/
CC(=O)C[C@H]1c2ccccc2S(=O)(=O)N1C1CCCC1,i,-4.75*,15.7,i
O=C(CN1CCCC1)Nc1ccccc1Sc1ccccc1,i,-4.23*,-1.9,i
CSc1ncnc2c1ncn2CCCNCCc1ccccn1,/,/,1.0,/
COc1ccc(-c2csc(NNC3=NCCCCC3)n2)cc1,i,-0.75,/,i
COc1ccc(N2CCN(C(=O)C3CCCN(c4ncnc5c4nc4n5CCCCC4)C3)CC2)cc1 (stereo unspecified),i,0.32,/,i
CCNc1cc(N2CCOCC2)nc(SC)n1,i,-0.69,-2.1,i
COc1ccccc1NC(=O)Cc1coc2cc(C)ccc12,i,-3.5,/,i
CCNC1=C(Cl)C(=O)c2ccccc2C1=O,i,0.93,61.7*,i
CCOc1cc(CNCc2ccncc2)cc(Br)c1OCc1ccc(F)cc1,i,-12.9*,/,i
Cc1cc(Cn2nc(C(=O)NCc3cccs3)cc2-c2ccccc2)on1,i,/,17.6,i
SMILES,CHT PAM,Kir21 inh,H9c2 TAG inh,CHT block
CC(=O)n1cc(N(C(=O)CCl)c2ccc(Cl)cc2)c2ccccc21,i,-2.37,67.0*,i
O=C(/C=C/c1cccnc1)c1ccc(F)c(F)c1,i,-5.35*,/,i
CCN(CC)CCC(=O)N1C/C(=C/c2ccccc2)C(=O)/C(=C\c2ccccc2)C1,/,/,50.5*,/
O=C(/C=C/c1ccc([N+](=O)[O-])cc1)/C=C/c1ccco1,i,-5.77*,/,i
CC[C@H](C)[C@@H](C(=O)N1CCNCC1)n1cc([C@@H](N)CO)nn1,i,0.46,18.1,i
COc1ccc(CCNc2ncnc3sc(C)cc23)cc1OC,i,-6.23*,/,i
FC(F)(F)c1cc(CCN2CCNC[C@@H]2CC2CCCCC2)cc(C(F)(F)F)c1,/,/,137.5*,/
CNC(=O)c1nnsc1S(=O)c1ccc(Cl)cc1 (stereo unspecified),/,-7.62*,/,/
CC(NCc1cccc(OCc2ccccc2)c1)C(O)c1ccccc1 (stereo unspecified),i,-10.5*,2.5,i
COc1ccc(OCC(O)CN2CCC(CN3C(=O)c4cccc5cccc(c45)C3=O)CC2)cc1 (stereo unspecified),i,-1.37,-13.6,i
